{"source": "PubChem BioAssay (Tox21)", "note": "Results filed as inconclusive are left out. A number with no mark means an inactive call. Calls follow the shape of the dose curve; as a rule, active = well fitted cell-killing curve with a large enough effect in the repeat runs; inconclusive = weak or mixed curves, or effect the other way; inactive = no such curve, though single readings can be large or run the other way. % is scaled to controls: 0 for no effect and ±100 for the full control effect.", "data": [{"test": "qHTS assay to identify small molecule agonists of the RXR signaling pathway - cell viability counter screen (AID 1159529); also: nearly all actives have a fitted effect of over 50% in size", "settings": "RXR-alpha-bla HEK293T viability, CellTiter-Glo, 16 h; series mostly up to 76.8 µM; activity change, negative = cytotoxicity: at the top concentration", "description": "National Center for Advancing Translational Sciences [NCATS]\nNIH Chemical Genomics Center [NCGC]\nU.S. Environmental Protection Agency [EPA]\nNational Institutes of Environmental Health Sciences [NIEHS]\nNational Toxicology Program [NTP]\nU.S. Food and Drug Administration [FDA]\nThe Retinoid X receptor (RXR), a nuclear hormone receptor expressed in liver, spleen, placenta, epidermis, central nervous system. These receptors are able to form homo and heterodimers with other nuclear receptors and due to this heterodimerizing ability, RXR functions as master regulators producing diverse physiological effects. Three subtypes of RXR exist; alpha, beta and gamma. Retinoid X receptor alpha (RXR-alpha) has potential roles in metabolic signaling pathways, skin alopecia, dermal cysts, cardiac development, insulin sensitization etc. Therefore screening environmental chemicals on RXR-alpha signaling can be used for the studies focused on such therapeutic applications. For quantification of RXR-alpha ligands signaling, GeneBLAzer RXR alpha-UAS-bla HEK 293T (Life Technologies, Carlsbad, CA) cells containing a beta-lactamase reporter-gene under control of Retinoid X receptor-alpha response element were used to screen Tox21 10K library. The cytotoxicity of the Tox21 compound library against the RXR-alpha HEK 293T cell line was tested in parallel by measuring cell viability using CellTiter-Glo assay (Promega Corporation, Madison, WI) in the same wells.\nTox21 Assay Protocol Summary:\nRXR-alpha HEK 293T cells were dispensed at 2,000 cells/6 uL of assay medium containing 2% charcoal-stripped FBS using a Multidrop Combi (ThermoFisher Scientific, Waltham, MA) dispenser. The assay was performed in black wall/clear-bottom 1536-well plates (Greiner Bio-One North America Inc. Monroe, NC). Tetraoctyl ammonium bromide was used as a positive control in the cytotoxicity screen. After the assay plates were incubated at 37 C and 5% CO2 for 5 hr, 23 nL of compounds dissolved in DMSO, positive control or DMSO only were transferred to the assay plate by a Pintool station (Kalypsys, San Diego, CA). The assay plates were incubated at 37 C and 5% CO2 for 16 hr. One uL of LiveBLAzer B/G FRET substrate (Life Technologies) was added using a Flying Reagent Dispenser (FRD) (Aurora Discovery, San Diego, CA) and the plates were incubated at room temperature for 2 hr. Fluorescence intensity (405 nm excitation, 460/530 nm emission) was measured using an Envision plate reader (PerkinElmer, Shelton, CT). For cytotoxicity, 4 uL/well of CellTiter-Glo reagent was added into the assay plates using an FRD. After 30 min incubation at room temperature, the luminescence intensity was measured using a ViewLux plate reader (PerkinElmer).", "values": [{"smiles": "CNCCO", "activity change, negative = cytotoxicity": "5.38%"}, {"smiles": "CN(C)CCCN(C)CCCN(C)C", "activity change, negative = cytotoxicity": "2.52%"}, {"smiles": "C=CC(C)(CCC=C(C)C)OC(=O)CC", "note": "(stereo not given)", "activity change, negative = cytotoxicity": "-17%"}, {"smiles": "CCCC(=O)O[C@]1(C(=O)CC)CC[C@H]2[C@@H]3CCC4=CC(=O)CC[C@]4(C)[C@H]3[C@@H](O)C[C@@]21C", "activity change, negative = cytotoxicity": "-19.9% [at 35.3 µM]"}, {"smiles": "O=C(CO)[C@@H](O)[C@H](O)[C@@H](O)CO", "activity change, negative = cytotoxicity": "9.16% [at 35.3 µM]"}, {"smiles": "Cc1cc(C)c(N=Nc2c(O)c(S(=O)(=O)O)cc3cc(S(=O)(=O)O)ccc23)cc1C", "activity change, negative = cytotoxicity": "-2.64% [at 6.97 µM]"}, {"smiles": "CN1CC(=O)N/C1=N/C(=O)Nc1cccc(Cl)c1", "activity change, negative = cytotoxicity": "0.615% [at 35.3 µM]"}, {"smiles": "COc1c(N2CCNC(C)C2)c(F)cc2c(=O)c(C(=O)O)cn(C3CC3)c12", "note": "(stereo not given)", "activity change, negative = cytotoxicity": "2% [at 35.3 µM]"}, {"smiles": "CC1OC1C1CCC2(C)OC2C1", "note": "(stereo not given)", "activity change, negative = cytotoxicity": "1.12%"}, {"smiles": "CNCC(O)c1ccc(O)c(O)c1", "note": "(stereo not given)", "activity change, negative = cytotoxicity": "3.32% [at 35.3 µM]"}, {"smiles": "COc1cc(C(=O)NCc2ccc(OCCN(C)C)cc2)cc(OC)c1OC", "activity change, negative = cytotoxicity": "5.8% [at 35.3 µM]"}, {"smiles": "CCN1CCOCC1", "activity change, negative = cytotoxicity": "-4.64%"}, {"smiles": "Clc1cc(Cl)c(Cl)nc1Cl", "activity change, negative = cytotoxicity": "5.6%"}, {"smiles": "CC(C)(C#N)Nc1nc(Cl)nc(NC2CC2)n1", "activity change, negative = cytotoxicity": "-3.99%"}, {"smiles": "O=C(O)c1cn(C2CC2)c2cc(N3CCNCC3)c(F)cc2c1=O", "activity change, negative = cytotoxicity": "4.35% [at 35.3 µM]"}, {"smiles": "CCOc1ccccc1OCC", "activity change, negative = cytotoxicity": "1.03%"}, {"smiles": "N[C@@H](CCC(=O)O)C(=O)O", "activity change, negative = cytotoxicity": "-13.4%"}, {"smiles": "CC(=O)O[C@@]12CO[C@@H]1C[C@H](O)[C@@]1(C)C(=O)[C@H](O)C3=C(C)[C@@H](OC(=O)[C@H](O)[C@@H](NC(=O)OC(C)(C)C)c4ccccc4)C[C@@](O)([C@@H](OC(=O)c4ccccc4)[C@H]21)C3(C)C", "activity change, negative = cytotoxicity": "-0.898% [at 35.3 µM]"}, {"smiles": "CCOC(=O)OC(C)OC1=C(C(=O)Nc2ccccn2)N(C)S(=O)(=O)c2ccccc21", "note": "(stereo not given)", "activity change, negative = cytotoxicity": "5.93% [at 35.3 µM]"}, {"smiles": "CC(C)(N)C#N", "activity change, negative = cytotoxicity": "5.78%"}, {"smiles": "Cc1nc(C2CCCCC2)c(-c2ccc(S(N)(=O)=O)c(F)c2)o1", "activity change, negative = cytotoxicity": "4.15% [at 35.3 µM]"}, {"smiles": "CCCCc1ccc2c(n1)[C@@H](c1ccc(OC)cc1C[C@H](C)C(=O)O)[C@H](C(=O)O)[C@H]2c1ccc2c(c1)OCO2", "activity change, negative = cytotoxicity": "3.53%"}, {"smiles": "CC[N+](CC)(CC)CCOc1cccc(OCC[N+](CC)(CC)CC)c1OCC[N+](CC)(CC)CC", "activity change, negative = cytotoxicity": "-0.429% [at 35.3 µM]"}, {"smiles": "CNC(=O)Nc1ccc(Cl)c(Cl)c1", "activity change, negative = cytotoxicity": "-8.35%"}, {"smiles": "O=C1NC(=O)C2CC=CCC12", "note": "(stereo not given)", "activity change, negative = cytotoxicity": "-1.22%"}, {"smiles": "O=S(=O)(O)c1cccc2c(S(=O)(=O)O)cccc12", "activity change, negative = cytotoxicity": "7.05%"}, {"smiles": "CCCOC(=O)CC", "activity change, negative = cytotoxicity": "0.574%"}, {"smiles": "CCCCOCCOC(=O)CCCCCCCCC(=O)OCCOCCCC", "activity change, negative = cytotoxicity": "5.29%"}, {"smiles": "COCCOC[C@H](CC1(C(=O)NC2CCC(C(=O)O)CC2)CCCC1)C(=O)Oc1ccc2c(c1)CCC2", "note": "(stereo not given in full)", "activity change, negative = cytotoxicity": "-5.56%"}, {"smiles": "Cc1ccc(C(=O)c2ccc(CC(=O)O)n2C)cc1", "activity change, negative = cytotoxicity": "4.77% [at 35.3 µM]"}, {"smiles": "C1CCC2(CCCCO2)OC1", "activity change, negative = cytotoxicity": "-1.37%"}, {"smiles": "CC(C)(C)C(=O)c1ccccc1", "activity change, negative = cytotoxicity": "15.3%"}, {"smiles": "C=COCC1CCC(COC=C)CC1", "note": "(stereo not given)", "activity change, negative = cytotoxicity": "4.94%"}, {"smiles": "CC1(C)OC[C@@H](COC(=O)CCc2ccc(OC[C@@H](O)CNCCNC(=O)N3CCOCC3)cc2)O1", "activity change, negative = cytotoxicity": "4.44% [at 35.3 µM]"}, {"smiles": "NS(=O)(=O)Cc1noc2ccccc12", "activity change, negative = cytotoxicity": "3.21% [at 35.3 µM]"}, {"smiles": "CC(=O)N1C[C@H](O)C[C@H]1C(=O)O", "activity change, negative = cytotoxicity": "4.56% [at 35.3 µM]"}, {"smiles": "CCO[Si](OCC)(OCC)c1ccccc1", "activity change, negative = cytotoxicity": "5.22%"}, {"smiles": "Cc1ncc([C@@H](CCCCCCc2ccc3c(n2)NCCC3)CC(=O)O)cn1", "activity change, negative = cytotoxicity": "6.89%"}, {"smiles": "CCCCc1nc(Cl)c(CO)n1Cc1ccc(-c2ccccc2-c2nn[nH]n2)cc1", "activity change, negative = cytotoxicity": "-1.68% [at 35.3 µM]"}, {"smiles": "CC(C)(C)C(=O)Oc1ccc(S(=O)(=O)Nc2ccccc2C(=O)NCC(=O)O)cc1", "activity change, negative = cytotoxicity": "-1.83% [at 35.3 µM]"}]}]}
